According to PubChem BioAssay (NCI):
Several values for one entry are separate records, joined by “and”; a condition that tells them apart may be missing. Identical values can stand only once. Compounds without any hit were thinned out: in the full panel of roughly 83,000, 20% have a hit.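 Testing used 96-well plates and a 48-hour single-concentration exposure. Example: -40 means 40% of the starting cells died.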 Activity calls are given as the source filed them. How the source made its calls: active means growth percent below 10; inactive means the rest.

Columns and labels:
Assay in all cases: NCI-60 one-dose screen, 48 h (100 = growth as untreated, 0 = no growth, -100 = all killed)
Conditions in all cases: 10 µM unless noted
HCT-15 colon = tested on: HCT-15 colon
HT29 colon = tested on: HT29 colon
SNB-75 CNS = tested on: SNB-75 CNS
SNB-19 CNS = tested on: SNB-19 CNS
PC-3 prostate = tested on: PC-3 prostate
SK-MEL-5 melanoma = tested on: SK-MEL-5 melanoma
UACC-62 melanoma = tested on: UACC-62 melanoma
LOX IMVI melanoma = tested on: LOX IMVI melanoma
SK-MEL-28 melanoma = tested on: SK-MEL-28 melanoma
U251 CNS = tested on: U251 CNS

Row | SMILES | growth (HCT-15 colon) | growth (HT29 colon) | growth (SNB-75 CNS) | growth (SNB-19 CNS) | growth (PC-3 prostate) | growth (SK-MEL-5 melanoma) | growth (UACC-62 melanoma) | growth (LOX IMVI melanoma) | growth (SK-MEL-28 melanoma) | growth (U251 CNS)
1 | NC(=S)NS(=O)(=O)c1ccc(N)cc1 | 96.8% (inactive) | 109% (inactive) | 93% (inactive) | 113% (inactive) | 102% (inactive) | 101% (inactive) | 119% (inactive) | 105% (inactive) | 109% (inactive) | 
2 | COc1c(/C(C)=N/N=c2sc(C(C)=O)nn2-c2ccc(Cl)cc2)c(Oc2ccccc2)c(OC)c2occc12 | 102% (inactive) and 92.6% (inactive) | 108% (inactive) and 86.1% (inactive) | 80.6% (inactive) and 90.1% (inactive) | 96.1% (inactive) and 98.1% (inactive) | 102% (inactive) and 88% (inactive) | 100% (inactive) and 103% (inactive) | 96.1% (inactive) and 84.7% (inactive) | 91.8% (inactive) and 96% (inactive) | 112% (inactive) | 99.5% (inactive) and 97.2% (inactive)
3 | Nc1ccc2ccc(N)cc2c1 | 74.4% (inactive) | 94.2% (inactive) | 91.3% (inactive) | 96.1% (inactive) | 60.3% (inactive) | 83% (inactive) | 80.7% (inactive) | 65.1% (inactive) | 92.1% (inactive) | 
4 | CCN(CC)CCCC(C)Nc1ccnc2cc(Oc3ccccc3)ccc12 (configuration not stated) | 52.7% (inactive) and 54.5% (inactive) | 30.1% (inactive) | 62.9% (inactive) and 99.8% (inactive) | 83.5% (inactive) and 94.5% (inactive) | 61.9% (inactive) and 67.7% (inactive) | -87.1% (active) and 79.6% (inactive) | 60.9% (inactive) and 92.8% (inactive) | 22.2% (inactive) and 39.3% (inactive) | 1.01% (active) and 85.5% (inactive) | 56.5% (inactive) and 60.4% (inactive)
5 | CCOc1ccc2nc3cc(N)ccc3c(N)c2c1 | 107% (inactive) and 90% (inactive) | 75.7% (inactive) and 60.7% (inactive) | 47.6% (inactive) | 10.5% (inactive) | 61.8% (inactive) and 75.6% (inactive) | 43.2% (inactive) | 73.8% (inactive) | 82.5% (inactive) | 75.5% (inactive) and 89.8% (inactive) | -12.6% (active) and 5.58% (active)
6 | COc1cc2c(c(OC)c1OC)-c1ccc(OC)c(=O)cc1[C@@H](NC(C)=O)CC2 | 12.2% (inactive) and 8.71% (active) and 3.71% (active) | 9.16% (active) and 7.29% (active) and -16.8% (active) | 35.6% (inactive) and 76.6% (inactive) and 19.3% (inactive) | 39.5% (inactive) and 30.5% (inactive) and 19% (inactive) | 25.6% (inactive) and 20.7% (inactive) and 7.6% (active) | -59.8% (active) and -36.1% (active) and -32% (active) | 36.9% (inactive) and 40.9% (inactive) and 19.1% (inactive) | 15.7% (inactive) and 18.9% (inactive) and 26.5% (inactive) | 64.5% (inactive) and 62.4% (inactive) | 22.5% (inactive) and 14.1% (inactive) and 19% (inactive)
7 | O=[N+]([O-])c1ccccc1N(S(=O)(=O)c1ccccc1)S(=O)(=O)c1ccccc1 | 105% (inactive) and 90.4% (inactive) | 109% (inactive) and 103% (inactive) | 96.2% (inactive) | 107% (inactive) and 98.6% (inactive) | 80.3% (inactive) and 77.7% (inactive) | 110% (inactive) | 76.1% (inactive) and 66% (inactive) | 98.7% (inactive) and 84.7% (inactive) | 115% (inactive) and 111% (inactive) | 91.5% (inactive) and 87.8% (inactive)
8 | COc1ccc2nc(Cl)cc(C)c2c1 | 99.2% (inactive) and 101% (inactive) | 101% (inactive) and 105% (inactive) | 99.2% (inactive) and 98.3% (inactive) | 98.1% (inactive) and 111% (inactive) | 99.2% (inactive) and 82.3% (inactive) | 98.8% (inactive) and 120% (inactive) | 94.4% (inactive) and 95.2% (inactive) | 105% (inactive) and 113% (inactive) | 104% (inactive) and 118% (inactive) | 98.9% (inactive) and 108% (inactive)
9 | CCC(C)C1(C2CCCC2)NC(=O)NC1=O (configuration not stated) | 107% (inactive) and 102% (inactive) | 97.3% (inactive) and 108% (inactive) | 94.5% (inactive) and 103% (inactive) | 98.8% (inactive) and 99.7% (inactive) | 102% (inactive) and 95.2% (inactive) |  |  | 92.2% (inactive) | 109% (inactive) and 108% (inactive) | 105% (inactive) and 108% (inactive)
10 | O=C(Oc1cccc(OC(=O)c2ccccc2)c1)c1ccccc1 | 73% (inactive) and 102% (inactive) | 79.9% (inactive) and 102% (inactive) | 97.1% (inactive) and 79.6% (inactive) | 111% (inactive) and 98.9% (inactive) | 9.09% (active) and 91.8% (inactive) | 101% (inactive) and 94.8% (inactive) |  | 78.3% (inactive) and 87.9% (inactive) | 115% (inactive) and 100% (inactive) | 80.4% (inactive) and 101% (inactive)
11 | CC(=O)NC(Cc1ccccc1)C(=O)Oc1ccc2ccccc2c1 (configuration not stated) | 87.4% (inactive) and 102% (inactive) | 114% (inactive) and 96.4% (inactive) | 84.3% (inactive) and 78.1% (inactive) | 113% (inactive) | 85.5% (inactive) and 90.6% (inactive) | 101% (inactive) |  | 84.9% (inactive) and 87.7% (inactive) | 117% (inactive) and 105% (inactive) | 97.7% (inactive) and 102% (inactive)
12 | CC(CN=Cc1ccccc1O)N=Cc1ccccc1O (configuration not stated) | 105% (inactive) and 97.2% (inactive) | 115% (inactive) and 110% (inactive) | 104% (inactive) and 82.4% (inactive) | 96.1% (inactive) and 101% (inactive) | 96% (inactive) and 95.8% (inactive) | 102% (inactive) and 106% (inactive) | 107% (inactive) and 105% (inactive) | 101% (inactive) and 88.8% (inactive) | 117% (inactive) and 102% (inactive) | 96.6% (inactive) and 104% (inactive)
13 | CN(C)c1ccc2nc3ccc(N)cc3[n+](-c3ccccc3)c2c1 | 90.7% (inactive) and 18.7% (inactive) | 32.5% (inactive) and 24.4% (inactive) | 18.6% (inactive) and 52.4% (inactive) | 12.3% (inactive) and 21.1% (inactive) | 22.2% (inactive) and 7.58% (active) | -5.68% (active) and -77.7% (active) |  | 28% (inactive) and 6.03% (active) | 37.6% (inactive) and 30.9% (inactive) | 16% (inactive) and 3.13% (active)
14 | CCOc1ccc2cc(-c3nn(CC4CCN(C)CC4)c4ncnc(N)c34)ccc2c1 | 76% (inactive) and 29.8% (inactive) | 69.2% (inactive) and 9.92% (active) | 50% (inactive) and 33.9% (inactive) | 92.8% (inactive) and 68.3% (inactive) | 85.8% (inactive) and 51.5% (inactive) | 87.2% (inactive) and -65.2% (active) | -24.5% (active) | 77.7% (inactive) and 6.18% (active) | 97.1% (inactive) and -58.3% (active) | 83.8% (inactive) and 43.3% (inactive)
15 | CC(C)C(=O)Nc1ccc([N+](=O)[O-])c(C(F)(F)F)c1 | 94% (inactive) and 100% (inactive) | 106% (inactive) and 115% (inactive) | 113% (inactive) and 92% (inactive) | 96.8% (inactive) and 102% (inactive) | 69.5% (inactive) and 100% (inactive) | 85.2% (inactive) and 98.4% (inactive) |  | 90% (inactive) and 93.2% (inactive) | 102% (inactive) and 107% (inactive) | 98.3% (inactive) and 96.7% (inactive)
